Hit rate of the full screen: of about 310,000 compounds, about 2,200 (0.71%) showed an effect of 50% or more. Effects have a minus sign here. The full list was thinned out, with strong results kept by preference.
biological target: human ether-à-go-go-related gene (hERG) potassium channel (human, UniProt Q12809); test: primary screen, population patch clamp on CHO cells stably expressing hERG; higher = less effect of the substance
Sequence (Q12809 whole entry, looked up): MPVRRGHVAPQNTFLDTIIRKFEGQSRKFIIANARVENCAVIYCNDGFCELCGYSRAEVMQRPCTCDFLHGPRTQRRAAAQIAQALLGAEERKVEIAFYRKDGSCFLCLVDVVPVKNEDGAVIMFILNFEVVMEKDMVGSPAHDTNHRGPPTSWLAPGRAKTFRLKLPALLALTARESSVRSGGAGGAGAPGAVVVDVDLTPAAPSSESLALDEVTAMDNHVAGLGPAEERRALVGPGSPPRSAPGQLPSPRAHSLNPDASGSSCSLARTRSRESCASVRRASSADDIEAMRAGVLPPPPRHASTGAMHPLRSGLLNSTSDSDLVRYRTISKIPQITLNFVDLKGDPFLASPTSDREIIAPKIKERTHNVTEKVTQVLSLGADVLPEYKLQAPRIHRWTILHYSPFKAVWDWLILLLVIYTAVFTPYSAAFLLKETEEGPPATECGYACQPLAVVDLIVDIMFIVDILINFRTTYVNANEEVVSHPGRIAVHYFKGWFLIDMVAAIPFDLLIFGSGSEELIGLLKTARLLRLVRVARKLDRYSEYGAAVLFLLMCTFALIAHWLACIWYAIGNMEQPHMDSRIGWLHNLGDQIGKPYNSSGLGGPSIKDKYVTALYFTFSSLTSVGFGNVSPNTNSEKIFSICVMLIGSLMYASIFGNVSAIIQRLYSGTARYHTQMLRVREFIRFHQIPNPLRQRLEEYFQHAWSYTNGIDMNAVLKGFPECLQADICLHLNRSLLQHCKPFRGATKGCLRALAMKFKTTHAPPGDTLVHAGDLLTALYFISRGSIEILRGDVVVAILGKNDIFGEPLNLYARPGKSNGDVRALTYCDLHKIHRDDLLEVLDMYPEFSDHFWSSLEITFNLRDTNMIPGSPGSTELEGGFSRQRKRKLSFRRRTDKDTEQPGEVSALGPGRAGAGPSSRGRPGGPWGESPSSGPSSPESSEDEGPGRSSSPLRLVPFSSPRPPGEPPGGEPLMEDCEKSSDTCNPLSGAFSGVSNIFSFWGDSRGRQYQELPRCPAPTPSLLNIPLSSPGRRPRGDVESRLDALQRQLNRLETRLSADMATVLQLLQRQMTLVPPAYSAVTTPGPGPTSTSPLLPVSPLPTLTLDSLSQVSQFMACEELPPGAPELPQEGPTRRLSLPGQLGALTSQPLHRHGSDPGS

Row | Compound | hERG current change (%, negative = inhibition) at 1uM [%]
1 | CCOCCn1c(SC(C)C(C)=O)nc2c1c(=O)[nH]c(=O)n2C (stereo not drawn) | -0.132
2 | CCOc1ccc(CCNC(=O)CS(=O)(=O)Cc2nc(-c3ccc(OC)cc3)oc2C)cc1 | -0.117
3 | O=S(=O)(Nc1nc2ccccc2nc1Cl)c1ccc2c(c1)OCCO2 | 8.99
4 | CCOc1cc(-c2nc3cc(C)ccn3c2NCC2CCCO2)ccc1O (stereo not drawn) | -47.3
5 | COc1ccc(C(=O)C2CCCN(Cc3cn[nH]c3-c3ccccc3)C2)cc1OC (stereo not drawn) | -75.4
6 | CCOC(=O)C1(Cc2ccc(Cl)cc2)CCN(Cc2cnc(N)nc2)CC1 | -60.6
7 | O=C(N1CCOCC1)N1c2ccccc2CC(N2CCOCC2)c2ccccc21 (stereo not drawn) | 17
8 | CC1CCN(C(=O)COC(=O)C23CC4CC(CC(O)(C4)C2)C3)CC1 | 18.8
9 | CCOCCCn1c(=NC(C)=O)c(C(=O)OCC)cc2c(=O)n3ccccc3nc21 | -4.7
10 | CCN1CCN(CCNC(=O)C2CCCN(Cc3nc(-c4cccc(Cl)c4)oc3C)C2)CC1 (stereo not drawn) | 3.86
11 | CNC(=S)N1CCN(c2ccc([N+](=O)[O-])cc2)CC1 | -40.5
12 | CCN(CC(=O)NCc1ccc(Cl)cc1)C(=O)/C=C/c1ccc(C#N)cc1 | -52.1
13 | O=C(NCC1CCN(Cc2ccccc2Cl)CC1)Nc1ccccc1F | -6.32
14 | CCCCN(CC)CCCNC(=O)c1cn(C)c2ccc(S(=O)(=O)N(C)C3CCCCC3)cc2c1=O | -66.6
15 | Nc1nc2ccc(-c3nc4ccccc4o3)cc2s1 | 11.2
16 | COC(CNC(=O)c1ccc2c(c1)ncn2-c1ccc(F)c(F)c1)OC | -5.49
17 | CN(C(=O)c1ccc(Cl)cc1)C1=CCCCC1CCC#N (stereo not drawn) | 0.644
18 | CCc1ccc(-c2nc(CN3CCC(C(=O)NCc4ccc(F)cc4)CC3)c(C)o2)cc1 | -12.4
19 | CC1(C(=O)O)COC(c2ccc([N+](=O)[O-])cc2)OC1 (stereo not drawn) | 2.26
20 | CCOc1ccccc1CN1C(=O)NC(C)(c2ccccc2)C1=O (stereo not drawn) | -0.418
21 | COc1cccc(CCc2nnc(CCC(=O)N3CCN(Cc4ccccn4)CC3)o2)c1 | 10.2
22 | Cc1cc(C)cc(-c2nnc(SCC(=O)c3ccc4c(c3)OCCO4)o2)c1 | 16
23 | Cc1cccc(S(=O)(=O)Nc2ccc(-c3ccc4nncn4n3)cc2)c1 | -85.6

Row | Compound | hERG current change (%, negative = inhibition) at 1uM [%]
24 | CCN(CC)CCCNC(=O)c1nn(-c2ccc(OC)cc2OC)c(=O)c2ccccc12 | 8.97
25 | Nc1nc(CN2CCC(Cc3ccccc3)CC2)nc(Nc2ccccc2)n1 | -87.4
26 | COc1cccc(C(=O)OCC(=O)NC(C)CCc2ccccc2)c1O (stereo not drawn) | 13.8
27 | COc1cccc(CN2CCCC(C(=O)c3ccc4c(c3)OCO4)C2)c1OC (stereo not drawn) | -25.3
28 | Cc1cc(CN(C)C(=O)c2ccc(OC3CCN(Cc4ccccn4)CC3)cc2)on1 | -2.96
29 | O=C1NC(c2ccc3c(c2)OCO3)Oc2ccccc21 (stereo not drawn) | 7.7
30 | Cc1csc(N2CCCC2c2nc3cc(C(F)(F)F)ccc3n2CCOCCO)n1 (stereo not drawn) | -62.8
31 | CCCCOC(=O)c1ccc(NC(=O)/C=C/c2cccs2)cc1 | 1.76
32 | O=C(COc1ccccc1)NNc1c2ccccc2nc2ccccc12 | 4.4
33 | Cc1ccc(C(=O)C2CCN(CC(=O)N3CCN(c4ccc(F)cc4)CC3)CC2)cc1 | -66.5
34 | O=C(O)c1cccc(N2C(=O)CSC2=S)c1 | 11.7
35 | O=C(/C=C/c1ccc(F)cc1)N1CCN(c2ncccn2)CC1 | 18.1
36 | Cc1ccc(N2C(=O)CC(N3CCN(C4CCc5ccccc5C4)CC3)C2=O)cc1 (stereo not drawn) | -59
37 | O=C(CN1CCN(Cc2ccccc2)CC1)Nc1ccc(F)c(F)c1.O=C(O)C(=O)O | -21.9
38 | Cc1ccc(S(=O)(=O)NCC2COc3ccccc3O2)cc1 (stereo not drawn) | 6.71
39 | COc1ccccc1CN1CCNC(=O)C1CC(=O)N(C)Cc1nc(C)cs1 (stereo not drawn) | 17.2
40 | CC(=O)N1C[C@H](O)C[C@H]1C(=O)O | -19
41 | CC1(C)Cc2c(cnn2-c2ccc(F)cc2)C(NC(=O)C(C)(C)O)C1 (stereo not drawn) | 12.6
42 | CC(C)c1c(C(=O)N/N=C/c2ccccc2C(=O)O)nnn1-c1nonc1N | 7.36
43 | CCC(C)C1C(C#N)=C(N)Oc2n[nH]c(C)c21 (stereo not drawn) | 14.1
44 | COc1ccc(C2CC(=O)N(CCC[NH+](C)CCc3ccc(OC)c(OC)c3)C2)cc1.O=C([O-])C(=O)[O-] (stereo not drawn) | -72.9
45 | COc1ccc(F)c(CN2CCCC(CO)(Cc3cccc(Cl)c3)C2)c1 (stereo not drawn) | 11.8

Source: publication PMC4336329 (PLoS ONE, 2015)
